BAZ2B block: inhibitors of human BAZ2B bromodomain; Q9UIF8; AlphaScreen BAZ2B-H3K14Ac peptide displacement; Potency, µM (titrated, usually from 114 µM), inactives show top-dose activity change, negative = inhibition, usual class: inhibitors; actives 4.4% (n = 360,000); AID 504333; note: potency is the fitted concentration of half-maximal effect; % is set by controls: 0 for no effect and ±100 for the full control effect; nearly all actives have a fitted effect of over 60% in size
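BAZ2B (50 nM) with biotin-H3(5-23)K14Ac peptide (50 nM) in PBS pH 7.4, 0.01% Tween-20, preformed 30 min, then compound 30 min at room temperature; top concentration 110uM. AlphaScreen streptavidin donor/nickel chelate acceptor beads (10 ug/mL final), 20 min dark, signal read.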
Six1-Eya2 inh: blocks human Six1 binding to Eya2; Q15475+O00167; AlphaScreen GST-Six1/His-Eya2 binding, biochemical; hits give low values; activity change, % (no concentration beside the values); actives 0.56% (n = 360,000); in the data active = activity change below about -65%; inconclusive = mostly about -30% to -63%; note: % is set by controls: 0 for no effect and ±100 for the full control effect
Target sequence (O00167 whole entry, looked up): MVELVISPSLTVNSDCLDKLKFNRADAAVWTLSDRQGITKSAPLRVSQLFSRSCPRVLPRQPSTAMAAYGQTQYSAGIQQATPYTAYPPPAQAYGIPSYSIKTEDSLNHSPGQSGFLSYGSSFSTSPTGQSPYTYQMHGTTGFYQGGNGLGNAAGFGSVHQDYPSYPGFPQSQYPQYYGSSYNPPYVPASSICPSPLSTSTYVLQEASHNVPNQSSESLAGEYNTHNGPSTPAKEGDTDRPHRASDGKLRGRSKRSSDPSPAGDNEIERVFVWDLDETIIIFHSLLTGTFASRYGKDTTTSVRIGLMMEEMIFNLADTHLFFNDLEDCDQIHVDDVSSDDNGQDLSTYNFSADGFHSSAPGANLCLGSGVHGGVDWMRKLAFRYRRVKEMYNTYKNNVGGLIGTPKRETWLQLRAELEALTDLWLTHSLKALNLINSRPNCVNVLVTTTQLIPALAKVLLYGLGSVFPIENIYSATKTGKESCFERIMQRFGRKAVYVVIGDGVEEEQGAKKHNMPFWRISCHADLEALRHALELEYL
Target sequence (Q15475 whole entry, looked up): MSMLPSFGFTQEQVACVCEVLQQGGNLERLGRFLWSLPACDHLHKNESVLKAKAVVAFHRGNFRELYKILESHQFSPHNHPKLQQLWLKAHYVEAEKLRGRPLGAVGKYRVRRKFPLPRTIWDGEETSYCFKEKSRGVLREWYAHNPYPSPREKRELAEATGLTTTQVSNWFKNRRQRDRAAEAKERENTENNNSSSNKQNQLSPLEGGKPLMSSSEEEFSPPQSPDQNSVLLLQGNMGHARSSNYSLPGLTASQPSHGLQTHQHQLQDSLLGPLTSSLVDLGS
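Homogeneous AlphaScreen proximity assay pairing GST-Six1 with His-tagged Eya2 (added as 5X mix: 250 nM and 500 nM) in 50 mM Tris pH 8.0, 300 mM NaCl, 1 mM TCEP. Glutathione donor and nickel acceptor beads; 1 h, 37 °C, dark.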
HP1b chromo inh: inhibitors of HP1-beta chromodomain binding to methylated histone tails; AlphaScreen HP1-beta / biotin-H3K9me3 peptide binding; actives 0.56% (n = 390,000); AID 540317; Potency, µM (highest dose often 114 µM), inactives show at the top dose activity change, negative = inhibition, actives largely listed as inhibitors; note: potency is the fitted concentration of half-maximal effect; nearly all actives have a fitted effect of over 70% in size
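HP1-beta protein (50 nM final) preincubated 30 min at room temperature with biotinylated H3(1-18)K9me3 peptide (50 nM) in PBS pH 7.4, 0.01% Tween-20, then compound added for 30 min. AlphaScreen streptavidin donor/nickel chelate acceptor beads (10 ug/mL final), 30 min dark, luminescence read.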
G9a inh: G9a (human) methyltransferase inhibition. actives 8.8% (n = 350,000). AID 504332. Potency, µM (doses to about 102 µM), for inactives: at the highest dose activity, negative = inhibition, most hits filed as inhibitors. G9a H3K9 monomethylation, AlphaScreen, 2 h; note: potency is the fitted concentration of half-maximal effect; % is set by controls: 0 for no effect and ±100 for the full control effect; nearly all actives have a fitted effect of over 75% in size
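AlphaScreen read-out: biotin-H3K9 peptide (500 nM) methylation by 20 nM enzyme with 20 uM SAM, 2 h at room temperature after 15 min compound preincubation; anti-monomethyl H3K9 antibody plus donor/acceptor beads, 10 min dark.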
JMJD2A Tudor: inhibitors of human JMJD2A Tudor domain | AlphaScreen JMJD2A-Tudor / H3K4me3 peptide binding | actives 4.4% (n = 390,000) | Potency, µM (highest dose often 114 µM), without a hit: at the top dose activity change, negative = inhibition, actives largely listed as inhibitors | O75164; note: potency is the fitted concentration of half-maximal effect; % is set by controls: 0 for no effect and ±100 for the full control effect; nearly all actives have a fitted effect of over 50% in size
CtBP-E1A inh: blocks the CtBP interaction with E1A | AlphaScreen GST-E1A/His-CtBP binding, 1536-well; hits give low values | activity change, % (concentration not given with the values) | actives 0.49% (n = 340,000); in the data active = activity change below about -65%; inconclusive = mostly about -30% to -63%; note: % is set by controls: 0 for no effect and ±100 for the full control effect
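GST-E1A and His-tagged CtBP (125 nM each as 5X stock) were preincubated with pin-transferred compound for 2 h at 37 °C in the dark, then glutathione donor and nickel acceptor beads were added for 1 h before AlphaScreen reading.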
The depositor's hits bear a star; [ ] = another dose, or the depositor's remark. This is a sample that favours compounds with a hit; in the whole collection about 10% have one here. Unless noted, calls come from the whole dose curve; as a rule, active = well fitted inhibition curve with a large enough effect; inconclusive = small, poorly fitted or top-dose-only effect; inactive = no such curve, though single readings can be large or run the other way.

S=C(c1ccc(-c2ccc(Br)cc2)o1)N1CCOCC1 was read as BAZ2B block 28µM*, Six1-Eya2 inh inconclusive, HP1b chromo inh 25µM*, G9a inh 14µM*, JMJD2A Tudor 35µM* and CtBP-E1A inh inconclusive.
`O=C(COC(=O)CCC(=O)c1ccc(F)cc1)NCc1ccc(Cl)cc1` gave Six1-Eya2 inh 3, HP1b chromo inh 13%[57 µM], JMJD2A Tudor -2% and CtBP-E1A inh -4.
CCCC(=O)C1=C(c2ccc(C)cc2)N(C(=O)CCC)n2cnnc2S1 was read as BAZ2B block 43%, HP1b chromo inh 83%, G9a inh 14%[59 µM] and JMJD2A Tudor 41%.
Screening O=[N+]([O-])c1ccc(Sc2cccc3cccnc23)c([N+](=O)[O-])c1 returned BAZ2B block -3%, Six1-Eya2 inh -94*, HP1b chromo inh 32%, G9a inh inconclusive, JMJD2A Tudor -7% and CtBP-E1A inh -98*.
`CCCCCc1cc(=O)oc2c(C(CCN(CC)CC)c3ccc(N(C)C)cc3)c(OC)cc(OC)c12` (stereo not given) gave BAZ2B block 14µM*, Six1-Eya2 inh inconclusive, HP1b chromo inh inconclusive, G9a inh inconclusive, JMJD2A Tudor 28µM* and CtBP-E1A inh inconclusive.
CCN(CC)C(=O)Cn1c(=O)nc(-c2ccccc2F)c2cc(Cl)ccc21 was read as BAZ2B block -1%, HP1b chromo inh 4%, G9a inh 1%[59 µM] and JMJD2A Tudor -8%.
Cc1ccc2c(c1)N(C(=O)N1CCC(C(=O)NCc3cccc(Br)c3)CC1)CCO2 was read as BAZ2B block -2%, HP1b chromo inh 40%, G9a inh -34%[59 µM] and JMJD2A Tudor -11%.
`COc1cccc(NC(=O)c2cc(-c3ccc(C)o3)nc3ccccc23)c1` gave BAZ2B block inconclusive, Six1-Eya2 inh -12, HP1b chromo inh 1%, G9a inh 8.9µM*, JMJD2A Tudor 56µM* and CtBP-E1A inh -22.
For O=C(O)C1C2C=CC(O2)C1C(=O)Nc1ccc(S(=O)(=O)N2CCc3ccccc32)cc1 (stereo not given) the results were BAZ2B block -6%, Six1-Eya2 inh -16, HP1b chromo inh 3%, G9a inh 11µM*, JMJD2A Tudor -35% and CtBP-E1A inh inconclusive.
Cc1ccc(CNC(=O)Cn2ccc3cc(S(=O)(=O)N4CCCCCC4)ccc32)cc1 was read as BAZ2B block -2%, Six1-Eya2 inh 0, HP1b chromo inh 25%, G9a inh -12%, JMJD2A Tudor -3% and CtBP-E1A inh 2.
`O=C(c1ccco1)n1c(=S)nc2ccccn21` gave BAZ2B block 6%, Six1-Eya2 inh -2, HP1b chromo inh -25%, G9a inh inconclusive, JMJD2A Tudor -27% and CtBP-E1A inh 6.
Screening COc1ccc(CCNC(=O)c2cc3ccc(Cl)cc3nc2N)cc1 returned Six1-Eya2 inh 1 and CtBP-E1A inh 11.
CCn1c(SCC(=O)N2CCN(c3ccccc3)CC2)nnc1-c1c[nH]c2ccccc12 was read as BAZ2B block -27%, Six1-Eya2 inh -3, HP1b chromo inh 19%, G9a inh -3%[59 µM], JMJD2A Tudor -25% and CtBP-E1A inh -7.
`NCCNCCNCCN` gave BAZ2B block inconclusive, Six1-Eya2 inh -84*, HP1b chromo inh 45%, G9a inh 3%, JMJD2A Tudor -33% and CtBP-E1A inh -93*.
For Cc1ccc(C2=NN(CC(=O)O)C(=O)CC2)cc1 the results were BAZ2B block -3%, Six1-Eya2 inh 6, HP1b chromo inh 2%, G9a inh 45µM*, JMJD2A Tudor -17% and CtBP-E1A inh 7.
CC1(C(=O)Nc2ccc3c(c2)OCCO3)CSCC(=O)N1CCc1ccccc1F (stereo not given) was read as Six1-Eya2 inh -12 and CtBP-E1A inh -3.
For NC(=O)c1c(N)sc2c1CCCC2 the results were BAZ2B block inconclusive, Six1-Eya2 inh -8, HP1b chromo inh 2%, G9a inh 2.5µM*, JMJD2A Tudor -32% and CtBP-E1A inh 0.
For CC(=O)N1CCc2cc(S(=O)(=O)N3CC(C)CC(C)C3)ccc21 (stereo not given) the results were BAZ2B block -3%, Six1-Eya2 inh 3, HP1b chromo inh 27%, G9a inh -5%, JMJD2A Tudor -1% and CtBP-E1A inh 5.
`Fc1cccc(-c2n[nH]c(=S)n2-c2ccccc2)c1` gave BAZ2B block -36%, Six1-Eya2 inh 3, HP1b chromo inh -22%, G9a inh 20%[0.501 µM] and JMJD2A Tudor 7.9µM*.
`COc1cccc(C(C(=O)NCc2ccccc2)N2CCN(c3ccccc3F)CC2)c1OC` (stereo not given) gave Six1-Eya2 inh -6 and CtBP-E1A inh 3.
NC(Cc1ccc(O)c([N+](=O)[O-])c1)C(=O)O (stereo not given) was read as BAZ2B block 50µM*, Six1-Eya2 inh 4, HP1b chromo inh -5%, G9a inh inconclusive, JMJD2A Tudor inconclusive and CtBP-E1A inh 6.
For Cn1c(Oc2cccnc2CN2CCCC2)nc2cc(-c3cccc(C(F)(F)F)c3)sc2c1=O the results were Six1-Eya2 inh -6 and CtBP-E1A inh -2.
Screening COc1ccc(C(=O)NCc2nnc(SCC(=O)NC3CCCCC3)n2C)cc1 returned BAZ2B block -35%, Six1-Eya2 inh 8, HP1b chromo inh 12%, G9a inh 2%, JMJD2A Tudor -8% and CtBP-E1A inh 1.
Screening O=C(O)/C=C\C(=O)Nc1ccc(N2CCN(c3ccc(F)cc3)CC2)cc1 returned BAZ2B block inconclusive, Six1-Eya2 inh -16, HP1b chromo inh inconclusive, JMJD2A Tudor inconclusive and CtBP-E1A inh -15.
O=C(COc1ccccc1Cl)Nc1cccc(S(=O)(=O)NC2=NCCCCC2)c1 was read as BAZ2B block -1%, Six1-Eya2 inh 0, HP1b chromo inh 26%, G9a inh 50µM*, JMJD2A Tudor -17% and CtBP-E1A inh 0.
`CCOc1ccccc1NC(=O)C1=C(C)Nc2ncnn2C1c1ccc(C)o1` (stereo not given) gave BAZ2B block -4%, HP1b chromo inh 10%[57 µM], G9a inh 6%[59 µM] and JMJD2A Tudor -20%.
`N#Cc1c(-c2ccccc2)cc(C2CC2)nc1SCC(=O)O` gave BAZ2B block -32%, Six1-Eya2 inh 1, HP1b chromo inh 20%, G9a inh 11µM*, JMJD2A Tudor -26% and CtBP-E1A inh 6.
COc1cc2[nH]c(=O)n(CCCC(=O)N3CC=C(c4ccccc4)CC3)c(=O)c2cc1OC was read as BAZ2B block -5%, Six1-Eya2 inh -29, HP1b chromo inh 1%, G9a inh inconclusive, JMJD2A Tudor -19%[57.1 µM] and CtBP-E1A inh inconclusive.
Screening O=C(CN1CCN(C(=O)c2cccc(S(=O)(=O)N3CCCC3)c2)CC1)Nc1cccc(F)c1 returned BAZ2B block 14%, Six1-Eya2 inh 12, HP1b chromo inh 29%, G9a inh 56µM*, JMJD2A Tudor -12% and CtBP-E1A inh -1.
